# Data as given in PubChem BioAssay (NCATS).
# Records with an inconclusive call do not appear. The source made the active and inactive calls. Calls come from the whole dose curve; as a rule, active = well fitted curve in the direction sought with a large enough effect; inconclusive = small, poorly fitted or top-dose-only effect, or another doubt; inactive = no such curve, though single readings can be large; an effect the other way counts as inactive or inconclusive.
# Columns and labels:
# [1] = BET inhibitor-based combinations targeting novel dependencies in MECOM-rearranged (r) AML: OCI-AML3 cell line (AID 2202232); conditions: Potency: OCI-AML3 viability; note: nearly all actives have a fitted effect of over 35% in size
# Method in brief: (§1)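 Here, 11-point titrations of each agent were applied to 500 seeded cells and incubated 48 hr; CellTiter-Glo signal, scaled against DMSO and empty wells, was integrated as AUC, then Z-scored within the individual line.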
# [2] = BET inhibitor-based combinations targeting novel dependencies in MECOM-rearranged (r) AML: MV-4-11 cell line (AID 2202233); note: nearly all actives have a fitted effect of over 45% in size
# Method in brief: (§2)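 Normalized to DMSO and empty-well controls, the luminescence data from CellTiter-Glo after 48 hr drug exposure were fitted across 11 concentrations. Reported metrics are area under the dose-response curve and its Z-transformed form.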
# [3] = BET inhibitor-based combinations targeting novel dependencies in MECOM-rearranged (r) AML: UCSD-AML1 cell line (AID 2202235); note: nearly all actives have a fitted effect of over 40% in size
# Method in brief: as §2
# [4] = BET inhibitor-based combinations targeting novel dependencies in MECOM-rearranged (r) AML: AML-191 cell line (AID 2202236; note: nearly all actives have a fitted effect of over 35% in size)
# Method in brief: as §1
# [5] = BET inhibitor-based combinations targeting novel dependencies in MECOM-rearranged (r) AML: AML-194 cell line (AID 2202237; note: nearly all actives have a fitted effect of over 40% in size)
# Method in brief: as §1
# [6] = BET inhibitor-based combinations targeting novel dependencies in MECOM-rearranged (r) AML: HNT-34 cell line (AID 2202234); note: nearly all actives have a fitted effect of over 35% in size
# Method in brief: as §2
# Potency is the fitted concentration of half-maximal effect.
SMILES,Potency [1],Potency [2],Potency [3],Potency [4],Potency [5],Potency [6]
CC(C)n1cc(-c2ccc3c(c2)N(C)CC3)c2c(NS(=O)(=O)c3ccn(C)n3)ccnc21,inactive,inactive,inactive,inactive,inactive,
CC/C(=C(/c1ccc(O)cc1)c1ccc(OCCNC)cc1)c1ccccc1,14.8 µM (active),,9340 nM (active),13.2 µM (active),13.2 µM (active),23.5 µM (active)
Nc1n[n+]([O-])c2ccccc2[n+]1[O-],18.6 µM (active),,inactive,18.6 µM (active),,16.6 µM (active)
CCCCCCCCCCCC(CC1OC(=O)C1CCCCCC)OC(=O)C(CC(C)C)NC=O (centres undefined),inactive,0.742 µM (active),,inactive,inactive,
Cn1cc(-c2ccc(-c3cncc(Cl)c3N3CCC4(CCNC4=O)CC3)cc2)cn1,16.6 µM (active),14.8 µM (active),inactive,,,
COc1cc(N2CCN(C)CC2)ccc1Nc1ncc2c(n1)N(C)c1ccccc1C(=O)N2,18.6 µM (active),,,26.3 µM (active),,26.3 µM (active)
CCOC(=O)N[C@@H]1CC[C@@H]2[C@@H](C1)C[C@H]1C(=O)O[C@H](C)[C@H]1[C@H]2/C=C/c1ccc(-c2cccc(F)c2)cn1,14.8 µM (active),26.3 µM (active),inactive,inactive,,
Cc1ccc(NC(=O)c2cccc(C(C)(C)C#N)c2)cc1Nc1ccc2ncn(C)c(=O)c2c1,0.0742 µM (active),,,,,0.662 µM (active)
CC(C)Oc1ccc(C(=O)N[C@H](CNC(=O)CN(C)C)Cc2ccc(-c3cn4cccc([C@H](C)O)c4n3)cc2)cc1Cl,0.263 µM (active),0.166 µM (active),332 nM (active),0.263 µM (active),0.332 µM (active),
C=CC(=O)N1CCC(C2CCNc3c(C(N)=O)c(-c4ccc(Oc5ccccc5)cc4)nn32)CC1 (centres undefined),13.2 µM (active),10.5 µM (active),inactive,,,
Cc1c(NC(=O)c2cc(C(N)=O)nc3cc(F)ccc23)c(C(F)(F)F)nn1Cc1ccc(C(C)(C)C)cc1,23.5 µM (active),inactive,inactive,16.6 µM (active),,
COc1cc(-c2cn(C)c(=O)c3cnccc23)c(OC)cc1CN(C)C,1.18 µM (active),,inactive,inactive,inactive,inactive
CN[C@@H](C)C(=O)N[C@H](C(=O)N1CCC[C@H]1C(=O)Nc1snnc1-c1ccccc1)C1CCCCC1,inactive,,1860 nM (active),,3.32 µM (active),inactive
C/C(O)=C(\C#N)C(=O)Nc1ccc(C(F)(F)F)cc1,9.34 µM (active),,inactive,,,14.8 µM (active)
C[C@H]1C[C@@H](n2c(Nc3ccc(OC(F)(F)F)cc3)nc3cc(CCC(=O)O)ccc32)CC(C)(C)C1,20.9 µM (active),20.9 µM (active),,26.3 µM (active),,
C[C@]12CCC3=C4CCC(=O)C=C4CC[C@H]3[C@@H]1CC[C@@]2(O)CC#N,inactive,inactive,,,inactive,
Cc1cc(/C=c2/sc3nc4ccccc4n3c2=O)c(C)n1-c1ccccc1,14.8 µM (active),20.9 µM (active),,16.6 µM (active),,
CN1CCN(C(=O)c2ccc(-c3ccc4c(C=O)c(O)ccc4c3)s2)CC1,26.3 µM (active),,,,,16.6 µM (active)
COC(=O)Nc1nc2ccc(S(=O)c3ccccc3)cc2[nH]1 (centres undefined),26.3 µM (active),16.6 µM (active),7420 nM (active),6.61 µM (active),7.42 µM (active),
COc1cc(OC)c(/C=C/S(=O)(=O)Cc2ccc(OC)c(OP(=O)(O)O)c2)c(OC)c1,0.118 µM (active),,118 nM (active),,0.118 µM (active),0.105 µM (active)
CCN(C(=O)c1c(O)c2c(Cl)cccc2n(C)c1=O)c1ccccc1,13.2 µM (active),14.8 µM (active),,9.34 µM (active),,
N#Cc1c(N)nc(N)nc1N[C@H](c1nc2c(F)ccc(Cl)c2c(=O)n1-c1cccnc1)C1CC1,6.61 µM (active),,5900 nM (active),,,16.6 µM (active)
COc1ccc2c(c1OC)C(=O)OC2[C@H]1c2c(cc3c(c2OC)OCO3)CCN1C (some centres undefined),20.9 µM (active),18.6 µM (active),inactive,13.2 µM (active),20.9 µM (active),
CC(C)C[C@H](NC(=O)c1cc2ccccc2s1)C(=O)N1CCN(C(=O)[C@H](CO)NS(=O)(=O)c2ccc(Cl)cc2Cl)CC1,18.6 µM (active),,inactive,,,26.3 µM (active)
Cn1cc(C2=C(c3cn(C)c4cc([N+](=O)[O-])ccc34)C(=O)NC2=O)c2ccccc21,0.662 µM (active),0.833 µM (active),833 nM (active),0.662 µM (active),0.417 µM (active),
CNC(=O)c1c(C)oc2cc(Oc3ncnc4cc(OC)c(OC)cc34)ccc12,inactive,,inactive,inactive,inactive,inactive
NS(=O)(=O)c1ccc(NC(=S)N2CCN(C/C=C/c3ccccc3)CC2)cc1,20.9 µM (active),,inactive,,inactive,18.6 µM (active)

SMILES,Potency [1],Potency [2],Potency [3],Potency [4],Potency [5],Potency [6]
Nc1nc(-c2nn(Cc3ccccc3F)c3ncccc23)ncc1C1CC1,5.9 µM (active),1.18 µM (active),14800 nM (active),,,
Nc1ncnc(Nc2ccc(OCc3ccccc3)c(Cl)c2)c1/C=N/OCCN1CCOCC1,inactive,,,,,23.5 µM (active)
CC[C@]12C=CCN3CC[C@@]4(c5cc([C@@]6(C(=O)OC)CC7C[C@@H](C(C)(F)F)CN(Cc8c6[nH]c6ccccc86)C7)c(OC)cc5N(C)[C@H]4[C@@](O)(C(=O)OC)[C@@H]1OC(C)=O)[C@@H]32 (some centres undefined),0.296 µM (active),0.417 µM (active),468 nM (active),0.372 µM (active),0.332 µM (active),
C=C[C@@H]1CN2CCC1C[C@H]2[C@H](O)c1ccnc2ccc(OC)cc12 (some centres undefined),20.9 µM (active),16.6 µM (active),inactive,inactive,inactive,
CCCS(=O)(=O)c1nc(NC2CC2)cc(-c2ccc3c(ccn3C3CC(C)(C)NC(C)(C)C3)c2)n1,2.78 µM (active),2.48 µM (active),,3.12 µM (active),,
CN(Cc1cnc2nc(N)nc(N)c2n1)c1ccc(C(=O)N[C@@H](CCC(=O)O)C(=O)O)cc1,0.0468 µM (active),0.105 µM (active),332 nM (active),,,
Clc1ccc(COC(Cn2ccnc2)c2ccc(Cl)cc2Cl)cc1 (centres undefined),,20.9 µM (active),,,,
COc1cc(NCc2ccc3nc(N)nc(N)c3c2C)cc(OC)c1OC,,5.9 µM (active),,,,
Cc1ccc(Nc2nnc(Cc3ccncc3)c3ccccc23)cc1Br,,16.6 µM (active),inactive,,,20.9 µM (active)
COc1ccc(C2=N[C@H](c3ccc(Cl)cc3)[C@H](c3ccc(Cl)cc3)N2C(=O)N2CCNC(=O)C2)c(OC(C)C)c1,,23.5 µM (active),inactive,26.3 µM (active),,23.5 µM (active)
CN1C(N)=N[C@](C)(c2cc(NC(=O)c3ccc(F)cn3)ccc2F)CS1(=O)=O,inactive,,,inactive,,inactive
O=c1cc(-c2ccc(O)c(O)c2)oc2cc(O)cc(O)c12,,8.33 µM (active),,,,
NC(=O)c1cnc2[nH]ccc2c1NC1C2CC3C[C@H]1CC(O)(C3)C2 (some centres undefined),,0.209 µM (active),833 nM (active),,,8.33 µM (active)
O=C(NCc1ccncc1)C12C[C@H]3C[C@@H](C1)CC(c1ccc(Cl)cc1)(C3)C2,20.9 µM (active),,inactive,,,
CN[C@@H]1C[C@H]2O[C@@](C)([C@@H]1OC)n1c3ccccc3c3c4c(c5c6ccccc6n2c5c31)C(=O)N[C@H]4O,,0.0215 µM (active),135 nM (active),0.605 µM (active),,0.428 µM (active)
CNC(=O)[C@H]1O[C@@H](n2cnc3c(NCc4cccc(I)c4)nc(Cl)nc32)[C@H](O)[C@@H]1O,inactive,,inactive,inactive,,
CCN1C(=O)N2Cc3cc(OC)cc(OC)c3[C@@H](C)C=C2C12CCN(Cc1cc(C)cc(C)c1)CC2,,29.5 µM (active),,,,23.5 µM (active)
C/C(=C\C(=O)Nc1ccccc1C(=O)O)c1ccc2ccccc2c1,inactive,,,,inactive,inactive
Cn1ncc(NC(=O)c2nc(-c3c(F)cccc3F)sc2N)c1N1CC[C@@H](N)[C@H](F)CC1,,2.63 µM (active),93.4 nM (active),,,2.09 µM (active)
CC[C@H](NC(=O)[C@H](C)NC)C(=O)N1C[C@@H](O)C[C@H]1Cc1c(-c2[nH]c3cc(F)ccc3c2C[C@@H]2C[C@H](O)CN2C(=O)[C@H](CC)NC(=O)[C@H](C)NC)[nH]c2cc(F)ccc12,inactive,,332 nM (active),0.742 µM (active),1.18 µM (active),
CCCCOc1ccc(CC(=O)NO)cc1,13.2 µM (active),,,,23.5 µM (active),20.9 µM (active)
COCCOC(=O)N1CCN(S(=O)(=O)c2cc(F)c(Oc3ccc(Cl)cc3)c(F)c2)C(C(=O)NO)C1 (centres undefined),14.8 µM (active),,10500 nM (active),8.33 µM (active),8.33 µM (active),
COC(=O)C1=C(C)NC(c2ncc(F)cc2F)=N[C@H]1c1ccc(F)cc1Cl,,18.6 µM (active),,,,16.6 µM (active)
O=C1CC(c2c[nH]c3ccc(F)cc23)C(=O)N1 (centres undefined),inactive,,,inactive,inactive,inactive
CO[C@H]1/C=C/O[C@@]2(C)Oc3c(C)c(O)c4c(O)c(c5c(c4c3C2=O)=NC2(CCN(CC(C)C)CC2)N=5)NC(=O)/C(C)=C/C=C/[C@H](C)[C@H](O)[C@@H](C)[C@@H](O)[C@@H](C)[C@H](OC(C)=O)[C@@H]1C,16.6 µM (active),,inactive,18.6 µM (active),,
CC(=O)Nc1ccc(C(=O)NC(C)(C)C)cc1,inactive,,inactive,,inactive,
